Target: Shiga toxin 2 (Escherichia coli O157:H7) (UniProt P09385+P09386)
Experiment: E. coli 0.157:H7 Shiga Toxin SOP - stx2 screening assay
Format: functional
Set-up: scale not given: direction of the effect not stated beside the values
Settings: 30 µM

Compound	Percent Effect
Cc1cc(C)n(-c2ccc(CNCc3ccc(OC(C)C)cc3)cn2)n1	29.5%
Cc1nnc(CCNC2CCN(c3ncnc4c(C)csc34)CC2)s1	-65.7%
CCn1cc(S(=O)(=O)N(C)Cc2c(Br)cnn2CC)c(C)n1	13.9%
CCc1ccc(C(=O)N2CCCC(c3noc(CC)n3)C2)o1 (stereo not given)	10.6%
Cc1cc2ccccc2n1CCC(=O)NCc1ncc[nH]1	4.66%
Cc1cccc(CN2C[C@@H]3COC[C@]3(CNC(=O)c3ccsc3)C2)n1	-15.8%
CNC(=O)CN1CCCC12CCN(C(=O)c1ccc(F)cc1)CC2	-14.4%
CC(C)c1nccn1C1CCCN(C(=O)c2cnn(C)c2C2CC2)C1 (stereo not given)	28.9%
COCCN(CCc1ccccc1)Cc1nc2c(cnn2C)c(=O)[nH]1	29.5%
O=C1CC2(CCN(CCO)CC2)CN1Cc1cc(F)cc(F)c1	11.4%
CN(C)CCN1C(=O)CCC12CCN(C(=O)c1cccnc1)CC2	-8.32%
CC(C)c1nc(C(=O)N2CCOCC2CC(=O)c2ccco2)c[nH]1 (stereo not given)	-1.83%
CC1CCN(S(=O)(=O)NCCCn2cncn2)CC1	-6.63%
Cn1cc(C(=O)NC[C@@H]2OC[C@H]3CN(S(C)(=O)=O)CC[C@H]32)cn1	-26.8%
Cc1cc2cc(C(=O)N3CC[C@H](O)[C@]4(CCCO4)C3)ccc2o1	-10.1%
Cn1cnnc1C1CCN(c2cncc(-n3cccn3)n2)CC1	-33.6%
Cc1ccc(C(=O)N(C)Cc2cc(Br)cs2)c(=O)[nH]1	-3.88%
Cc1cc(C)n(CC2CCCN2CC(=O)N(C)C)n1 (stereo not given)	10.1%
CN(C)C(=O)N1CCc2c(nnn2C)C1COCc1ccccc1 (stereo not given)	-16.6%
COCC(=O)N1CCC2(CC1)CCN(Cc1ccccn1)C2=O	7.27%

Compound	Percent Effect
O=C(Cn1cc(C(=O)O)ccc1=O)Nc1ccc(F)cc1Cl	-28.6%
CCc1nc(CN(C)CC2CCN(CCO)CC2)no1	-1.86%
CCN1CCC2(CCC(=O)N2Cc2cccc(C)n2)CC1	1.16%
CS(=O)(=O)c1ccc(CNC(=O)N2CCC(C(N)=O)C2)cc1 (stereo not given)	-11.7%
CN1CCCc2cc(CNC(=O)c3ccc(NC4CC4)nc3)ccc21	-12.6%
O=C1CC(c2ccccc2)c2c(n3ccsc3nc2=O)N1 (stereo not given)	-13.6%
CO[C@H]1CCN(S(=O)(=O)c2cn(C)cn2)[C@H]1Cc1cnn(C)c1	5.54%
CC(=O)c1cn(CCC(=O)NCCC(=O)O)c2ccccc12	-25.1%
CCCS(=O)(=O)c1ncc(CN2CCC(CO)CC2)n1CC1CCCO1 (stereo not given)	-15.9%
Cc1cc(C)n(C2CCCN(C(=O)c3ccc(NC4CC4)nc3)C2)n1 (stereo not given)	27%
CS(=O)(=O)CCC(=O)NC1(c2cccc(Br)c2)CC1	3.23%
COCCNS(=O)(=O)c1cccc2c1CN(C(=O)c1ccccc1)CC2	-27.5%
COCC(=O)N1CCC2(CC1)COCCN2CCN(C)C	-1.86%
Cn1ncc2c(NCCC34CCCN3CCC4)nc(C3CCCC3)nc21	-7.47%
O=C(CCc1cccnc1)N1CCCC(n2cncn2)C1 (stereo not given)	1.94%
Cn1cccc1C(=O)N1CCCN(CCCc2ccccc2)CC1	-20.8%
Cc1cncc(C2CCCN(C(=O)c3ccc(C)[nH]c3=O)C2)n1 (stereo not given)	-13%
Cc1ccc(Cn2ccc(NS(C)(=O)=O)n2)cc1	-19.8%
COc1ccc(C(=O)NS(=O)(=O)c2ccc(C#N)cc2C(F)(F)F)cc1	8.91%
CC(=O)Nc1nc(C(=O)Nc2ccc(F)cc2)cs1	-5.87%
